HP1b binding inh: inhibitors of HP1-beta chromodomain binding to methylated histone tails; Potency, µM (titrated, usually from 114 µM), hits mostly inhibitors; hit rate 0.56% among 390,000; AlphaScreen HP1-beta / biotin-H3K9me3 peptide binding; P83916; note: nearly all actives have a fitted effect of over 70% in size
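Compound inhibition of the preformed complex between 50 nM HP1-beta and 50 nM biotinylated H3K9me3 peptide was read by AlphaScreen. Buffer was PBS pH 7.4 with 0.01% Tween-20. Incubations ran 30 min at room temperature, with 10 ug/mL donor/acceptor beads.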
Sfp inh: blocks B. subtilis Sfp PPTase activity. Biochemical Sfp PPTase activity, qHTS. Potency, µM, usual class: inhibitors. AID 1490. Q9F4F7. hit rate 3.5% among 310,000;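 note: the enzyme is Sfp with the accession as filed and its product quenches rhodamine fluorescence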
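Reaction rates are the 30-min fluorescence difference (ex 525, em 598 nm) in wells containing 15 nM Sfp, 5 uM rhodamine-CoA and 12.5 uM BHQ-2-YbbR at pH 7.6 with 10 mM MgCl2.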
JMJD2A Tudor: inhibitors of human JMJD2A Tudor domain | O75164 | AlphaScreen JMJD2A-Tudor / H3K4me3 peptide binding | Potency, µM (series often up to 114 µM), hits mostly inhibitors | hit rate 4.4% among 390,000 | AID 504339; note: nearly all actives have a fitted effect of over 50% in size
G9a block: inhibitors of human histone lysine methyltransferase G9a | G9a H3K9 monomethylation, AlphaScreen, 2 h | Q96KQ7 | hit rate 8.8% among 350,000 | Potency, µM (series often up to 102 µM), hits mostly inhibitors; note: nearly all actives have a fitted effect of over 75% in size
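Step 1: enzyme (final 20 nM) with compound, 15 min RT. Step 2: substrate peptide 500 nM and SAM 20 uM, 2 h RT. Step 3: anti-H3K9me1 antibody and AlphaScreen beads, 10 min, then plate read.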
BAZ2B block: BAZ2B (human) inhibition; AlphaScreen BAZ2B-H3K14Ac peptide displacement; hit rate 4.4% among 360,000; Q9UIF8; Potency, µM (series often up to 114 µM), hits mostly inhibitors; AID 504333; note: nearly all actives have a fitted effect of over 60% in size
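AlphaScreen displacement: compounds (up to 110uM) incubated 30 min at room temperature with a preformed 50 nM BAZ2B/50 nM biotinylated H3K14Ac peptide complex in PBS pH 7.4 with Tween-20. Donor and acceptor beads at 10 ug/mL final added, 20 min light-protected before reading.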
PLK1 PBD inh: blocks phosphopeptide binding to human PLK1 polo-box domain; P53350; Plk1 PBD binding of FITC phosphopeptide, fluorescence polarization; Potency, µM, usual class: inhibitors; hit rate 2.8% among 360,000; note: series mostly up to about 57 µM; nearly all actives have a fitted effect of over 65% in size
Each line names hits and unclear results; the compound was inactive in the other large screens. An excerpt weighted towards active compounds, which were near 12% of everything screened. Calls come from the whole dose curve; as a rule, active = well fitted curve in the direction sought with a large enough effect; inconclusive = small, poorly fitted or top-dose-only effect, or another doubt; inactive = no such curve, though single readings can be large; an effect the other way counts as inactive or inconclusive.

CN1CCN(C2Cc3ccccc3Sc3ccc(Cl)cc32)CC1 (stereo not given)	JMJD2A Tudor 79µM, G9a block inconclusive
COC(=O)c1ccc(C(=O)OC)c(NC(=O)c2c(-c3ccccc3)noc2C)c1	none (no result: Sfp inh, PLK1 PBD inh)
Cc1cccc(CNC(=O)CN2C(=O)CSc3c2c(C)nn3-c2ccccc2)c1	none (no result: Sfp inh, PLK1 PBD inh)
S=c1[nH]nc(-c2cc(-c3ccco3)[nH]n2)n1-c1cccc2ccccc12	HP1b binding inh inconclusive, Sfp inh 10µM, JMJD2A Tudor 89µM, G9a block 4µM, BAZ2B block 40µM, PLK1 PBD inh inconclusive
O=C(NC1=NCCS1)C12CC3CC(CC(C3)C1)C2	BAZ2B block inconclusive
COc1ccc(NC(=S)NCC(O)c2ccccc2)c(OC)c1 (stereo not given)	none
O=C(N/N=C/C1CC=CCC1)c1ccccc1O (stereo not given)	none
O=C(Oc1ccc(-c2cnc3ccccc3n2)cc1)c1ccc(Cl)c([N+](=O)[O-])c1	G9a block inconclusive
COCc1oc2ccc(NS(=O)(=O)c3ccc(C)cc3)cc2c1C(=O)OC	none (no result: Sfp inh, PLK1 PBD inh)
CCn1c(SCC(=O)Nc2ccccc2C(=O)OC)nc2c1c(=O)n(C)c(=O)n2C	G9a block 28µM (no result: HP1b binding inh, JMJD2A Tudor, PLK1 PBD inh)
COc1cccc(-c2nnc(SCC(N)=O)n2-c2ccc(Cl)cc2)c1	G9a block 28µM
Cc1ccc(-n2c(=O)c3c4c(sc3n3c(=S)[nH]nc23)CCC4)cc1	JMJD2A Tudor 25µM, G9a block 2.8µM
O=S(=O)(c1ccc(NC(=S)NCc2ccncc2)cc1)N1CCCCC1	none (no result: G9a block)
CCOc1ccc(-n2c(=S)sc3c(=O)[nH]c(SCC(=O)NCc4ccco4)nc32)cc1	Sfp inh 56µM, JMJD2A Tudor inconclusive, G9a block 40µM, BAZ2B block inconclusive, PLK1 PBD inh inconclusive
CSc1ccc(S(=O)(=O)NC2CC2)cc1	none (no result: G9a block)
COc1ccc(S(=O)(=O)NCCc2sc(-c3ccccc3)nc2C)cc1F	none (no result: Sfp inh, PLK1 PBD inh)
O=C(NCCNC1CCN(Cc2ccccc2)CC1)c1cccs1	Sfp inh inconclusive, G9a block 1.8µM, BAZ2B block inconclusive (no result: HP1b binding inh, JMJD2A Tudor, PLK1 PBD inh)
Cc1ccc(C)c(N2CCN(c3ncnc4c3cnn4-c3ccccc3)CC2)c1	JMJD2A Tudor inconclusive, G9a block inconclusive, PLK1 PBD inh 27µM
COc1cc(OC)cc(C(=O)NCCc2csc(-c3cccc(C)c3)n2)c1	none (no result: Sfp inh, PLK1 PBD inh)
COc1ccc(NC(=S)Nc2ncccc2C)cc1OC	HP1b binding inh inconclusive, Sfp inh 40µM, JMJD2A Tudor inconclusive, G9a block 22µM, BAZ2B block inconclusive
O=C1CCN(C(=O)Nc2ccccc2Cl)N1	JMJD2A Tudor inconclusive, G9a block 10µM
CC(C)NC(=O)Nc1cccs1	Sfp inh 79.4µM, G9a block 14.1µM
CCc1ccc(C(=O)CSc2nc3ccccc3c(=O)[nH]2)cc1	none
COc1ccc(N2CCN(C(c3cccs3)c3nnnn3C3CCCC3)CC2)cc1 (stereo not given)	JMJD2A Tudor inconclusive, G9a block inconclusive, BAZ2B block inconclusive
COc1ccccc1NC(=O)O/N=C(\N)c1ccccc1	Sfp inh inconclusive, G9a block inconclusive, PLK1 PBD inh 10.6µM
COc1cccc(CNC(=O)c2nnn(CC(=O)Nc3cccc(C)c3)c2N)c1	none
COc1cccc(N2CC(NC(=O)c3cc4ccccc4o3)CC2=O)c1 (stereo not given)	none (no result: Sfp inh, PLK1 PBD inh)
COc1ccc(NC(=O)CN(C)C(=O)c2cccc(S(=O)(=O)N3CCN(Cc4ccccc4)CC3)c2)cc1	Sfp inh 50µM, G9a block 18µM, BAZ2B block inconclusive
CN1CCN(C2Cc3cc(F)ccc3Sc3ccc(Cl)cc32)CC1 (stereo not given)	JMJD2A Tudor inconclusive (no result: Sfp inh, G9a block, BAZ2B block)
O=c1c(-c2ccc(F)cc2)nc2cnc(Nc3ccccc3)nc2n1Cc1cccs1	none (no result: HP1b binding inh, JMJD2A Tudor, BAZ2B block, PLK1 PBD inh)
Cc1cc(C)c(S(=O)(=O)C(C)C)c(=O)[nH]1	PLK1 PBD inh 23.8µM
CC12CCC(C(=O)NCc3ccc4c(c3)OCO4)(C(=O)C1=O)C2(C)C (stereo not given)	G9a block 45µM
O=C(CSc1nnc2scc(-c3ccccc3)n12)NCc1ccco1	G9a block 79.4µM
Cn1c(CNS(=O)(=O)c2ccc(Cl)cc2)n[nH]c1=S	JMJD2A Tudor 6.3µM, G9a block inconclusive
Cc1cccc(NC(=O)c2cc3n(n2)C(C(F)(F)F)CC(c2ccc4c(c2)OCO4)N3)c1 (stereo not given)	none
O=C(O)c1ccc2c(c1)C(=O)N(c1cccc(C(=O)/C=C/c3ccccc3)c1)C2=O	Sfp inh inconclusive, PLK1 PBD inh 42µM (no result: G9a block)
Cc1ccc(-n2nc(C)c(C(=O)O)n2)c(C)c1	G9a block 79µM
Cc1ccc(S(=O)(=O)N2CCOCC2)cc1C(=O)Nc1nc(-c2cccnc2)cs1	none
COc1cccc(NC(=S)/C(=C(\[O-])c2ccc(OC(F)F)cc2)[n+]2ccccc2)c1	Sfp inh 50µM, G9a block 18µM
Cc1ccc(Cc2c[nH]c(=S)s2)cc1	Sfp inh inconclusive, JMJD2A Tudor inconclusive, G9a block 7.1µM, BAZ2B block inconclusive, PLK1 PBD inh 6.7µM
CCNC(=O)c1ccccc1-c1nc(-c2ccccc2OC)no1	none
CCn1c(C)cc2c(c1=O)C(c1ccncc1)C(C#N)=C(N)O2 (stereo not given)	G9a block 39.8µM
O=C(O)c1cnccn1	HP1b binding inh inconclusive, Sfp inh inconclusive, JMJD2A Tudor 25.1µM, G9a block 8.91µM, BAZ2B block 44.7µM
COc1ccc(OC)c(/C=C2\SC(=S)N(NS(=O)(=O)c3ccccc3)C2=O)c1	JMJD2A Tudor inconclusive, BAZ2B block 39.8µM, PLK1 PBD inh inconclusive
C=CCN1C(=O)/C(=C\c2ccco2)C(C(=O)OC)=C1C	Sfp inh 20µM, JMJD2A Tudor inconclusive, G9a block inconclusive, BAZ2B block 45µM
CC(C)(C)c1ccc(NS(=O)(=O)c2ccc(N)cc2)cc1	G9a block inconclusive
CC(C)(C)c1nc2cc(Cl)c([N+](=O)[O-])cc2o1	HP1b binding inh inconclusive, JMJD2A Tudor inconclusive, PLK1 PBD inh 27µM
CCNc1oc(-c2ccc(OC)cc2)nc1S(=O)(=O)c1ccc(Br)cc1	G9a block 56µM

From PubChem BioAssay
